{
  "source": "the OligoGym collection",
  "data": [
    {"molecular_target": "SRSF6", "experiment": "pooled miR-30 sensor sort-seq; sequence = guide strand", "settings": "shRNA", "values": [
      {"sequence": "TAGATTTGCTCTTTGATCTAGA", "sensor-assay potency score (higher = more potent)": 0.174},
      {"sequence": "TTGATCTAGATTTCCTGCCTTT", "sensor-assay potency score (higher = more potent)": 0.199},
      {"sequence": "TACTTCGTGACCGTCTTCTAGA", "sensor-assay potency score (higher = more potent)": -0.126},
      {"sequence": "TAGATCTGCTTCGAGAATGTGA", "sensor-assay potency score (higher = more potent)": -0.00685},
      {"sequence": "TTGATCGAGAACGTGATCGACC", "sensor-assay potency score (higher = more potent)": -0.727},
      {"sequence": "TTAGATTTGCTCTTTGATCTAG", "sensor-assay potency score (higher = more potent)": 0.289},
      {"sequence": "ATTTTTGAGGTCTACTTCGAGG", "sensor-assay potency score (higher = more potent)": -1.54},
      {"sequence": "TTGAAGTAGCTCTTTTTGGTGG", "sensor-assay potency score (higher = more potent)": -0.375},
      {"sequence": "TTTGAGGTCTACTTCGAGGAGG", "sensor-assay potency score (higher = more potent)": -0.608},
      {"sequence": "TTGACTTTGAGCGAGATCTAGA", "sensor-assay potency score (higher = more potent)": -0.299},
      {"sequence": "TTGAGCGAGATCTAGAACGGGA", "sensor-assay potency score (higher = more potent)": 0.0866},
      {"sequence": "TTGATCTTGACTTTGAGCGAGA", "sensor-assay potency score (higher = more potent)": -0.415}
    ]},
    {"molecular_target": "SRSF7", "experiment": "pooled miR-30 sensor sort-seq; sequence = guide strand", "settings": "shRNA", "values": [
      {"sequence": "TTGATCTTGACCTCGACGGGGA", "sensor-assay potency score (higher = more potent)": 0.107},
      {"sequence": "TTTCTAACTCTCCTTTGCCAGC", "sensor-assay potency score (higher = more potent)": -1.58},
      {"sequence": "TTCTGAGTGAAGCTGATCTTGA", "sensor-assay potency score (higher = more potent)": -0.735},
      {"sequence": "TAGACCTGGATCTTGATCTTGA", "sensor-assay potency score (higher = more potent)": -0.00181},
      {"sequence": "TTGATCGTCGAGGAGATGCTGA", "sensor-assay potency score (higher = more potent)": -0.317},
      {"sequence": "TTTCTCGCAATCCATACAGTTC", "sensor-assay potency score (higher = more potent)": -1},
      {"sequence": "TTACCAACATACACCTTGGTTT", "sensor-assay potency score (higher = more potent)": -0.665},
      {"sequence": "TAGATCTTGATCGTCGAGGAGA", "sensor-assay potency score (higher = more potent)": -0.545},
      {"sequence": "TATCAAAACGTGATCTCCGAGG", "sensor-assay potency score (higher = more potent)": -0.606},
      {"sequence": "TAAAGGACCATAATAACTGAAA", "sensor-assay potency score (higher = more potent)": -1.16},
      {"sequence": "TGCATCTCTAGGATCTTCGAAT", "sensor-assay potency score (higher = more potent)": -1.39},
      {"sequence": "TAGATCTTCTGAGTGAAGCTGA", "sensor-assay potency score (higher = more potent)": 0.474}
    ]},
    {"molecular_target": "SS18", "experiment": "pooled miR-30 sensor sort-seq; sequence = guide strand", "settings": "shRNA", "values": [
      {"sequence": "TTGGTTAACTTGACCCATCATT", "sensor-assay potency score (higher = more potent)": -0.57},
      {"sequence": "TTGTGTGCAACATCTGCTGATA", "sensor-assay potency score (higher = more potent)": -0.703},
      {"sequence": "TTGTCATCTGATTCTGTACTGG", "sensor-assay potency score (higher = more potent)": -0.29},
      {"sequence": "TAGAATCTGCTATTGTAGCAAG", "sensor-assay potency score (higher = more potent)": -0.645},
      {"sequence": "TTATACACTGAATAAGATGGTT", "sensor-assay potency score (higher = more potent)": -0.124},
      {"sequence": "TTTATCTTTATAGCACACCATT", "sensor-assay potency score (higher = more potent)": -1.15},
      {"sequence": "TTGTCATCCAACATCTTCTGAA", "sensor-assay potency score (higher = more potent)": -0.31},
      {"sequence": "TTTGTGTGCAACATCTGCTGAT", "sensor-assay potency score (higher = more potent)": 0.199},
      {"sequence": "ATTGTCATCCAACATCTTCTGA", "sensor-assay potency score (higher = more potent)": -0.704},
      {"sequence": "TTTCAGTCTGTAACAGTCCATT", "sensor-assay potency score (higher = more potent)": -0.917},
      {"sequence": "TATTGTATTGCTGAGAAGGAGG", "sensor-assay potency score (higher = more potent)": -1.18},
      {"sequence": "TATTGTAGCAAGGTATACCAAG", "sensor-assay potency score (higher = more potent)": -0.903}
    ]}
  ]
}
